Compound activity deposited in PubChem BioAssay by The Scripps Research Institute Molecular Screening Center.
MITF primary – blocks human microphthalmia-associated transcription factor; AlphaScreen MITF homodimerization, bead proximity signal; inhibition, % at 2.6 µM; AID 1259374; O75030; hit rate 0.91% among 650,000; in the data active = inhibition above about 50%
Target sequence (O75030 whole entry, looked up): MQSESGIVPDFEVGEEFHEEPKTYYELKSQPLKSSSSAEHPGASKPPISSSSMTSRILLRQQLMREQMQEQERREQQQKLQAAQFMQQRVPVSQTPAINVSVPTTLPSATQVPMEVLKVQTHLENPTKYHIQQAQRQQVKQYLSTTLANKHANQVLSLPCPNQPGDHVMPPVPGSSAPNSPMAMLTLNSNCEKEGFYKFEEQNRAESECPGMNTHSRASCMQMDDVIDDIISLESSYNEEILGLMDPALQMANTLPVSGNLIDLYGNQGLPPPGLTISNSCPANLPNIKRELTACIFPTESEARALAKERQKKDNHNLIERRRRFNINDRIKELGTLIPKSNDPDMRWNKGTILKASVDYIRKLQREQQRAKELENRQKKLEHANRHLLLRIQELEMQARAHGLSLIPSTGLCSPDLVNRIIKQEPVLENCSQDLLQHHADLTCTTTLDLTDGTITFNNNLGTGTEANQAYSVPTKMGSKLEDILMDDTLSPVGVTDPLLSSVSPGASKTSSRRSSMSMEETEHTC
FBW7 activator – activators of human E3 ligase FBW7 | Q969H0 | AlphaScreen FBW7–phospho-cyclin E peptide binding, activator screen | normalized activity (activation), % at 26.1 µM | hit rate 0.13% among 650,000 | AID 1259310; in the data active = normalized activity above about 1.9%;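 note: purified mutant Fbw7 with reduced substrate affinity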
TEAD-YAP block – TEAD-YAP interaction inhibition. HEK-TIYL cells, TEAD-Gal4/YAP UAS-luciferase luminescence. inhibition, % at 9.12 µM. hit rate 1.4% among 640,000; in the data active = inhibition above about 32%
GPR151 activ – activators of human GPR151 | PathHunter beta-arrestin GPR151 cells, luminescence | hit rate 1% among 650,000 | Q8TDV0 | activation, % at 11.2 µM | AID 1508602; in the data active = activation above about 4.9%
MITF inh conf – confirmation of human MITF inhibitors | AlphaScreen MITF homodimerization, biotin/His-MITF beads | inhibition, % at 2.6 µM | AID 1259372 | hit rate 16% among 4,700 | shares compounds with MITF primary;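 active = inhibition above a cutoff derived from the DMSO control wells, cut at about 28% in these data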;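 note: inhibitors lower the bead chemiluminescence by keeping MITF from dimerizing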
AlphaScreen DR – counter-screen: compounds optically interfering with AlphaScreen; AID 1259373; IC50, µM; hit rate 6% among 480; shares compounds with MITF primary; AlphaScreen optical interference counterscreen, cell-free; call rule not given here
AS interf ctr – AlphaScreen optical interference, counter-screen; shares compounds with MITF primary; LysRS AlphaScreen counterscreen, signal interference, triplicate; inhibition, % at 2.6 µM; hit rate 7.6% among 4,700;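 active = inhibition above a cutoff derived from the DMSO control wells, cut at about 30% in these data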
A number is an active result; i = inactive; nt = not tested or not shown. An excerpt weighted towards active compounds, which were near 3.5% of everything screened.

SMILES	MITF primary	FBW7 activator	TEAD-YAP block	GPR151 activ	MITF inh conf	AS interf ctr	others
CCC1CN(CCC(=O)N2CCCCC2c2ccccn2)Cc2cc(OC)ccc2O1 (stereo not drawn)	i	i	i	i	nt	nt
Cc1ccccc1N1C(=O)c2ccc(C(=O)Nc3ccc([N+](=O)[O-])cc3)cc2C1=O	i	i	i	i	nt	nt
O=C(CSc1nc2[nH]ncc2c(=O)n1-c1ccccc1)Nc1ccc(Br)cc1	i	i	i	i	nt	nt
CCOC(=O)C1CCN(C/C=C/c2ccccc2[N+](=O)[O-])CC1	54	i	i	i	i	i
O=C(O)c1cccc(-n2cccc2/C=C2/NC(=O)N(c3ccc(Cl)cc3)C2=O)c1	61	i	i	i	36	i	AlphaScreen DR=i
CCCCNc1nc(-c2cc(OC)ccc2OC)cs1	59	i	i	i	i	i
CCCCC(=O)NC(c1ccccc1)c1ccc2cccnc2c1O (stereo not drawn)	i	i	i	i	nt	nt
COc1ccc(-c2cnn3c(N4CCC[C@H]4CO)ccnc23)cc1OC	i	i	i	i	nt	nt
COc1ccc(C/C(C)=N/Nc2nc3ccccc3[nH]2)cc1	67	i	i	i	i	38
O=C(CNCCN1CCOCC1)N1CCc2ccccc2C1	71	i	i	i	i	i
O=C(Cn1ccccc1=S)c1ccccc1	63	i	i	i	i	i
O=[N+]([O-])c1nn(-c2cccc(Cl)c2)n(O)c1=NC1CCCCC1	56	i	i	i	i	i
N#Cc1ccc(N2CCc3ccccc3C2)c([N+](=O)[O-])c1	i	i	i	i	nt	nt
CCC1CCCCN1C(=O)Cn1nc(C)n2c(cc3ccsc32)c1=O (stereo not drawn)	61	i	i	i	i	i
COc1cc(CN2CCN(Cc3cccc(Cl)c3)CC2)c([N+](=O)[O-])cc1OC	56.5	i	i	i	i	i
CCCCCCCC(=O)NNC(=O)c1ccc(Cl)cc1	i	i	i	i	nt	nt
CN(Cc1cc2ccccc2s1)C(=O)CCc1nnc(-c2ccccc2)o1	i	i	i	i	nt	nt
COc1ccc(NC(=O)/C(=C/c2cccc([N+](=O)[O-])c2)NC(=O)c2ccccc2Br)cc1	i	i	i	i	nt	nt
CCc1ccc(CN2CCN(Cc3ccc4ccccc4c3)CC2)cc1	64	i	i	i	i	i
Cc1n[nH]c(=O)nc1NNc1ccc(C(=O)O)cc1	56	i	i	i	32	i	AlphaScreen DR=i
O=C(Nc1onc2c1CCCC2)c1ccc(F)cc1	i	i	i	i	nt	nt
CC(=O)c1ccc(C(C)(C)C)cc1NC(=O)c1ccc(Cl)cc1	i	i	i	i	nt	nt
CN1CCN(C2CCN(S(=O)(=O)c3ccccc3)CC2)CC1	58.8	i	i	i	i	i
COc1ccc(NC(=O)CNCCN2CCCCC2)cc1	i	i	i	i	nt	nt
c1ccc(-c2nc(NCc3ccco3)cc(-c3cccnc3)n2)nc1	i	i	i	i	nt	nt
SMILES	MITF primary	FBW7 activator	TEAD-YAP block	GPR151 activ	MITF inh conf	AS interf ctr	others
Cc1cccn2c(CNCCSc3nccn3C)c(C(=O)N3CCCCC3)nc12	i	i	i	i	nt	nt
O=C(CNCCN1CCCCC1)Nc1ccccc1N1CCCCC1	85	i	i	i	i	i
CS(=O)(=O)Nc1ccccc1C(=O)NCc1ccc2c(c1)OCO2	i	i	i	i	nt	nt
CCN1CCN(CCOc2ccc(C)cc2C)CC1	78	i	i	i	i	i
CCCCCOc1ccc(C(=O)CCNC(CCSC)C(=O)O)cc1 (stereo not drawn)	i	i	i	i	nt	nt
COc1cccc(OC)c1OCC(O)CN1CCN(c2ccccn2)CC1 (stereo not drawn)	i	i	i	i	nt	nt
Cc1nc(NCCO)c2c3c(sc2n1)CCC3	i	i	i	i	nt	nt
CCOc1cc(CN2CCN(C3CCCCC3)CC2)ccc1OC	64.5	i	i	i	i	i
Cc1cc(C)n(Cc2cccc(F)c2)c(=O)c1C#N	i	i	i	i	nt	nt
Fc1ccc(CN2CCC(N3CCN(c4ccccc4)CC3)CC2)cc1	53	i	i	i	i	i
COc1ccc(CN2CCN(C(=O)c3cccc(F)c3)CC2)cc1Br	58.9	i	i	i	i	i
CNC(=S)NNC(=O)C(=O)NNC(=S)NC	79	i	i	i	i	74
CCOc1cc(CN2CCN(S(=O)(=O)c3ccccc3[N+](=O)[O-])CC2)ccc1OC	66	i	i	i	i	i
CC(=O)Nc1cccc(NC(=O)COc2ccc(Oc3ccccc3)cc2)c1	i	i	i	i	nt	nt
COc1cc(/C=C(/C#N)C(=O)NCC2CCCO2)ccc1OCc1ccc(C(=O)O)cc1 (stereo not drawn)	i	i	i	i	nt	nt
CN(C)CC(C)(C)CNCC(O)COCc1ccc2c(c1)OCO2 (stereo not drawn)	57	i	i	i	i	i
COc1cccc(OC)c1C(=O)N1CCN(Cc2ccccc2C(F)(F)F)CC1	52.0	i	i	i	i	i
Cc1nc(N2CCCCC2)c2c(C)c(C(=O)Nc3ccc(F)cc3)sc2n1	i	i	i	i	nt	nt
COc1ccc(C[C@@H]2NC(=O)[C@H]3CN(C(=O)NCc4ccccc4)CCN3C2=O)cc1	79	i	i	i	72	i	AlphaScreen DR=i
O=C1NC2(CCN(C(=O)C3=Cc4ccccc4OC3)CC2)Oc2ccccc21	i	i	i	i	nt	nt
O=[N+]([O-])c1ccc(COc2ccc(CO)cc2I)cc1	i	i	i	i	nt	nt
O=C(O)c1cc(S(=O)(=O)Nc2ccncc2)ccc1O	66	i	i	i	43	i	AlphaScreen DR=i
O=C(O)/C(=C/C(=O)c1ccccc1)Nc1ccccc1	i	i	i	i	nt	nt
O=C(Cc1ccccc1)N1CCC(N2CCN(Cc3ccccc3)CC2)CC1	66	i	i	i	i	i
COc1cccc(CN2CCN(C3CCCC3)CC2)c1	65	i	i	i	i	i
SMILES	MITF primary	FBW7 activator	TEAD-YAP block	GPR151 activ	MITF inh conf	AS interf ctr	others
CN1CCN(CC(=O)N(c2ccccc2)c2ccc(O)cc2)CC1	74.7	i	i	i	i	i
CCc1ccc(CN2CCN(S(=O)(=O)Cc3ccccc3)CC2)cc1	60	i	i	i	i	i
CS(=O)(=O)N(CC(=O)Nc1ccc(C(N)=O)cc1)c1ccc(Oc2ccccc2)cc1	i	i	i	i	nt	nt
COc1cc(N2CCOCC2)ccc1Nc1cc(NC(C)(C)c2ccccc2)c(C(F)(F)F)cn1	58	i	i	i	44	i	AlphaScreen DR=i
COc1cc(OC)c(OC)cc1CN1CCN(Cc2ccc(SC)cc2)CC1	52	i	i	i	i	i
CN(CC(=O)Nc1c2c(nc3ccccc13)N(C)CC2)Cc1ccccc1	65.1	i	i	i	i	i
Cc1ccc(N2C(=O)C3ON(c4ccccc4)C(c4ccc([N+](=O)[O-])cc4)C3C2=O)cc1 (stereo not drawn)	61	i	i	i	i	i
CN1CCC(N(C)CC(=O)Nc2ccc3c(c2)OC(F)(F)O3)CC1	57.5	i	i	i	i	i
CN1CCN(CC(=O)Nc2c3c(nc4ccccc24)N(C)CC3)CC1	78.7	i	i	i	i	i
N#Cc1ccc(/C=N/NC(=S)NCc2ccccc2)cc1	i	i	i	i	nt	nt
O=C(OCCOc1ccc(Br)cc1)c1cccnc1Cl	i	i	i	i	nt	nt
COc1cc(CN2CCN(Cc3cccc(Br)c3)CC2)cc(OC)c1OC	69	i	i	i	i	i
